“And” between values parts separate entries of the source, which are not always exact repeats. Equal entries are not always repeated. Screen size: about 5,500 compounds; about 2,000 (36%) were called active. Another 18% or so got no clear call; they are omitted. Cut-off read from the data, not from the text of the source: active = normalized growth mostly below about 0.91 (no sharp cut-off); inconclusive = no clear call, values can overlap the other calls; inactive = mostly above about 0.92. This is one part of the list.
Assay: chemical genetic growth profiling, strain panel (AID 1159580);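 note: tested at 20 µM; growth read once vehicle control cultures reached saturation at 30 °C; 1 = growth at the plate median or of vehicle wells; lower values mean less growth of the strain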
Settings: S. cerevisiae deletion strains, growth OD

Measured: normalized growth

NC(=O)NCCCC(N)C(=O)O (configuration not stated)
inactive: locus YAL013W, strain DEP1, stronger effect = lower value 1.01 | locus YAL021C, strain ccr4, stronger effect = lower value 0.962 | locus YAL026C, strain drs2, stronger effect = lower value 1.01 | locus YAL030W, strain snc1, stronger effect = lower value 1.01 | locus YBL061C, strain skt5, stronger effect = lower value 1.01 | locus YBR009C, strain hhf1, stronger effect = lower value 1.05 | locus YBR021W, strain FUR4, stronger effect = lower value 1.01 | locus YBR023C, strain chs3, stronger effect = lower value 1.01 | locus YBR171W, strain sec66, stronger effect = lower value 0.99 | locus YBR229C, strain ROT2, stronger effect = lower value 1.01 | locus YBR231C, strain swc5, stronger effect = lower value 1.03 | locus YBR279W, strain paf1, stronger effect = lower value 1.01 | locus YCL011C, strain gbp2, stronger effect = lower value 0.996 | locus YCL016C, strain dcc1, stronger effect = lower value 1 | locus YCL029C, strain bik1, stronger effect = lower value 0.998 | locus YCL061C, strain MRC1, stronger effect = lower value 0.992 | locus YCL069W, strain vba3, stronger effect = lower value 0.996 | locus YCR088W, strain abp1, stronger effect = lower value 0.995 | locus YDL005C, strain med2, stronger effect = lower value 0.996 | locus YDL035C, strain GPR1, stronger effect = lower value 1.03 | locus YDL040C, strain nat1, stronger effect = lower value 1 | locus YDL074C, strain BRE1, stronger effect = lower value 1.06 | locus YDL101C, strain DUN1, stronger effect = lower value 1.03 | locus YDL134C, strain PPH21, stronger effect = lower value 1.02 | locus YDL185W, strain tfp1, stronger effect = lower value 0.994 | locus YDL192W, strain arf1, stronger effect = lower value 0.993 | locus YDR001C, strain nth1, stronger effect = lower value 0.989 | locus YDR069C, strain doa4, stronger effect = lower value 1.02 | locus YDR101C, strain arx1, stronger effect = lower value 0.988 | locus YDR137W, strain rgp1, stronger effect = lower value 0.986 | locus YDR150W, strain NUM1, stronger effect = lower value 1.02 | locus YDR159W, strain sac3, stronger effect = lower value 1.04 | locus YDR162C, strain NBP2, stronger effect = lower value 1.04 | locus YDR195W, strain ref2 1.02 | locus YDR297W, strain sur2, stronger effect = lower value 1.01 | locus YDR318W, strain mcm21, stronger effect = lower value 0.983 | locus YDR334W, strain swr1, stronger effect = lower value 0.982 | locus YDR335W, strain msn5, stronger effect = lower value 0.993 | locus YDR388W, stronger effect = lower value 0.992 | locus YDR392W, strain spt3, stronger effect = lower value 0.96 | locus YDR502C, strain sam2, stronger effect = lower value 0.993 | locus YEL003W, strain gim4, stronger effect = lower value 0.994 | locus YEL037C, strain rad23, stronger effect = lower value 0.995 | locus YEL061C, strain CIN8 (second series), stronger effect = lower value 0.999 | locus YEL061C, strain CIN8, stronger effect = lower value 1.01 | locus YER015W, strain faa2, stronger effect = lower value 1 | locus YER016W, strain bim1, stronger effect = lower value 1.01 | locus YER110C, stronger effect = lower value 0.988 | locus YER111C, strain swi4, stronger effect = lower value 1 | locus YER155C, strain BEM2 (second series), stronger effect = lower value 1.04 | locus YER155C, strain BEM2, stronger effect = lower value 1.01 | locus YER167W, strain BCK2, stronger effect = lower value 1.04 | locus YFR010W, strain ubp6, stronger effect = lower value 0.982 | locus YGL078C, strain dbp3, stronger effect = lower value 1 | locus YGL086W, strain mad1, stronger effect = lower value 0.997 | locus YGL167C, strain pmr1, stronger effect = lower value 1.03 | locus YGL173C, strain kem1, stronger effect = lower value 1 | locus YGL227W, strain vid30, stronger effect = lower value 0.998 | locus YGL240W, strain doc1, stronger effect = lower value 1.07 | locus YGL248W, strain PDE1, stronger effect = lower value 1.01 | locus YGL253W, strain hxk2, stronger effect = lower value 1 | locus YGR078C, strain PAC10, stronger effect = lower value 1.05 | locus YGR135W, strain pre9, stronger effect = lower value 1 | locus YGR229C, strain SMI1, stronger effect = lower value 1.02 | locus YGR252W, strain gcn5, stronger effect = lower value 0.98 | locus YHR013C, strain ard1, stronger effect = lower value 1.01 | locus YHR027C, strain rpn1, stronger effect = lower value 0.997 | locus YHR030C, strain SLT2, stronger effect = lower value 1.01 | locus YHR079C, strain IRE1 (second series), stronger effect = lower value 0.977 | locus YHR079C, strain IRE1, stronger effect = lower value 0.992 | locus YHR094C, strain hxt1, stronger effect = lower value 0.995 | locus YHR129C, strain ARP1, stronger effect = lower value 1.04 | locus YHR142W, strain chs7, stronger effect = lower value 0.93 | locus YHR200W, strain rpn10, stronger effect = lower value 0.994 | locus YIL066C, strain RNR3, stronger effect = lower value 1.02 | locus YIL073C, strain SPO22, stronger effect = lower value 1.01 | locus YIL125W, strain kgd1, stronger effect = lower value 0.987 | locus YIR030C, strain dcg1, stronger effect = lower value 0.993 | locus YJL092W, strain hpr5, stronger effect = lower value 0.979 | locus YJL095W, strain BCK1 (second series), stronger effect = lower value 1.01 | locus YJL095W, strain BCK1, stronger effect = lower value 1.05 and 1.01 | locus YJL115W, strain asf1, stronger effect = lower value 0.988 | locus YJL129C, strain trk1, stronger effect = lower value 0.973 | locus YJL134W, strain LCB3, stronger effect = lower value 1.01 | locus YJL154C, strain vps35, stronger effect = lower value 0.997 | locus YJL164C, strain tpk1, stronger effect = lower value 0.981 | locus YJL166W, strain qcr8, stronger effect = lower value 1.01 | locus YJL168C, strain set2, stronger effect = lower value 1 | locus YJL187C, strain SWE1 (second series), stronger effect = lower value 1.02 | locus YJL187C, strain SWE1, stronger effect = lower value 1 | locus YJR043C, strain POL32, stronger effect = lower value 1.03 | locus YJR066W, strain TOR1, stronger effect = lower value 0.964

Reference: PubChem BioAssay AID1159580 (chemical genetic matrix, 2015)
